Assay type in all cases: functional
The target of experiment [1] is Solute carrier family 2, facilitated glucose transporter member 1 (Homo sapiens) (UniProt P11166). In words: ST_JUDE_LEISH: Cytotoxicity at 2uM final concentration against transgenic Leishmania Mexicana promastigotes LmGLUT1 that are glucose transport deficient and complemented with the human glucose transporter GLUT1. Activity is measured by DNA content using SYBR green in vitro.

The target in experiment [2] is Hexose transporter 1 (Plasmodium falciparum) (UniProt O97467). Kind of experiment: ST_JUDE_LEISH: Cytotoxicity at 2uM final concentration against transgenic Leishmania Mexicana promastigotes LmPfHT that are glucose transport deficient and complemented with the Plasmodium falciparum hexose transporter. Activity is measured by DNA content using SYBR green in vitro.
The target in experiment [3] is Glucose transporter (Leishmania mexicana) (UniProt O61059). In words: ST_JUDE_LEISH: Cytotoxicity at 2uM final concentration against transgenic Leishmania Mexicana promastigotes LmGT2 that are glucose transport deficient and complemented with the L. Mexicana glucose transporter 2. Activity is measured by DNA content using SYBR green in vitro.

Where “and” joins values, the source holds several entries; their conditions need not be identical. Equal values may be shown once.

In general, inhibition refers to the relative decrease from the control value, in per cent.

Chain of Solute carrier family 2, facilitated glucose transporter member 1 (Homo sapiens) (P11166 whole entry): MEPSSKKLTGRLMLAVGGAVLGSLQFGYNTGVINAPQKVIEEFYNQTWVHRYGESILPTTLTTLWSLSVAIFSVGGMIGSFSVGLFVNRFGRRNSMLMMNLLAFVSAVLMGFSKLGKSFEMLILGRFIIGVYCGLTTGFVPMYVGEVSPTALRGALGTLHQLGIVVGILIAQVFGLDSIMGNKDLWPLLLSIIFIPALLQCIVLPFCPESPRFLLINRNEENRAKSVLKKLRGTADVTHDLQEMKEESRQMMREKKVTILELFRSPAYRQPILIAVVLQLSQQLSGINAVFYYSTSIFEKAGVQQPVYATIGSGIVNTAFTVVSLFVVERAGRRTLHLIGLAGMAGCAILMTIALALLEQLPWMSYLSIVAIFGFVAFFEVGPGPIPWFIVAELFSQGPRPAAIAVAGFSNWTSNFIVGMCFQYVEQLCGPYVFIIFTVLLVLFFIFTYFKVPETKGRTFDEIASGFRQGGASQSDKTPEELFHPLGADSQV

For the molecule `O=C1NCN(c2ccc(O)cc2)C12CCN(CCCC(c1ccc(F)cc1)c1ccc(F)cc1)CC2`, the inhibition in experiment [1] amounted to 3.87%; in experiment [2] it was 3.34%; in experiment [3], 3.43%.
Regarding `CC(Cc1ccc(OCc2ccc(CCN(C)C)cc2)cc1)NCCc1cccc(Cl)c1` (stereo unspecified), the inhibition in experiment [1] was 1.8%; in experiment [2], 0.77%; in experiment [3] it was -2.69%.
In the case of `COc1ccc(CCNCc2ccc3nc(N)cc(C)c3c2)cc1`, the inhibition in experiment [1] is -3.73%; in experiment [2], -2.84%; in experiment [3] it was -2.66%.
`S=C(Nc1ccc2c(c1)OCCO2)NC1CCC(CN2CCC(c3c[nH]c4ccccc34)CC2)CC1` (stereo unspecified): the inhibition was 0.68% and -2.92% in experiment [1]; -3.08% and -1.27% in experiment [2]; 4.46% and -3.36% in experiment [3].
Consider `CNC(=O)c1ccc2[nH]cc(C3CCN(CC4CCN(C(=O)/C=C/c5ccc(Cl)c(Cl)c5)CC4)CC3)c2c1`, for which the figures for the inhibition in experiment [1], in experiment [2] and in experiment [3] were 1.1%, -0.15% and 0.08%, respectively.
For `COc1ccc(OC)c(CNCC(O)c2cc(C(F)(F)F)cc(C(F)(F)F)c2)c1` (stereo unspecified), in that order: 5.31%, 6.21% and 3.49%.
Consider `Cc1ccccc1CNCC(O)c1cccc(C(F)(F)F)c1` (stereo unspecified), for which the inhibition in experiment [1] is 1.72%; in experiment [2], 2.2%; in experiment [3], -1.33%.
For `COc1ccccc1CC(C)NCC(O)c1cccc(Cl)c1` (stereo unspecified), in that order: -0.34%, 4.23% and 1.87%.
Turning to `O=C(/C=C/c1c(Cl)cccc1Cl)NC1CCC(CN2C3CCC2CC(c2c[nH]c4ccccc24)C3)CC1` (stereo unspecified), the values for the inhibition in experiment [1], in experiment [2] and in experiment [3] were 2.07%, 1.89% and -0.2%, respectively.
As for `CCCc1cc([C@@H](O)[C@@H]2C[C@@H]3CCN2C[C@@H]3CC)c2ccccc2n1`, the inhibition is -0.67% in experiment [1], 3.99% in experiment [2] and 0.11% in experiment [3].
In the case of `COc1ccc2[nH]cc(C3=CCN(Cc4ccccc4)CC3)c2c1`, the inhibition in experiment [1] is 3.41%; in experiment [2], 2.34%; in experiment [3], 2.21%.
Take `CC[C@H]1CN2CC[C@@H]1C[C@H]2[C@H](O)c1cc(-c2cc(Cl)cc(Cl)c2)nc2ccc(OC)cc12`: the inhibition is 2.83% in experiment [1], 2.24% in experiment [2] and 1% in experiment [3].

Values taken from ChEMBL document CHEMBL3433997, “St. Jude Leishmania screening dataset” (2016).
